Laboratory results from PubChem BioAssay AID588405 (Sanford-Burnham Center for Chemical Genomics, 2011).
Screen size: about 360,000 compounds; about 6,200 (1.7%) were called active.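 Rule for the calls: active = inhibition of at least 50% at 20 µM; inactive = the rest.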 This excerpt belongs to a sample that is enriched for actives.

Test: Peg3 promoter-driven luciferase inhibitors, primary screen, cell-based, HeLa, luciferase luminescence (AID 588405)
Conditions: HeLa PEG-Prom luciferase reporter, overnight, at 20 µM, active compounds read high

inhibition, active:
CC(NC(=O)Nc1ccccc1)C(c1cccs1)N1CCN(c2ccccc2)CC1 (configuration not stated) 66.2%
O=C(c1[nH]ncc1-c1ccc(Cl)cc1)C1CO1 (configuration not stated) 52%
COc1cccc(/C=N/Nc2cc(C)nc(-c3ccccc3O)n2)c1O 79.9%
CN1OC[C@@H]2CN(S(=O)(=O)c3cccc(C(F)(F)F)c3)[C@H](c3ccc(-c4cc5ccccc5o4)cc3)C[C@@H]21 68.8%
CCCC[C@@H]1CN=C(N)N1CCc1cc(C(F)(F)F)cc(C(F)(F)F)c1 64.1%
C/C(=N\NC(=O)Cc1ccc(Cl)cc1)c1ccccn1 104%
CN1CCN(CCCNC(=O)c2ccc(/C=C3\Oc4ccccc4N(Cc4ccc(Cl)cc4)C3=O)cc2)CC1 109%
Cc1nc(Nc2ccc3c(c2)OCCO3)c2nnn(Cc3ccccc3Cl)c2n1 54.7%
O=c1oc2ccccc2cc1-c1cn(-c2ccccc2)c(=S)[nH]1 98.7%
NC(c1csc(NC(=O)Nc2cccc(C(F)(F)F)c2)n1)C1CCCCC1 (configuration not stated) 111%
Cn1c2ccccc2c(=O)c2c(=O)n(Cc3ccco3)c(COc3ccccc3)nc21 50.5%
CC1CC(=S)Nc2ccccc2N1Cc1ccccc1 (configuration not stated) 55.4%
O=C1/C(=C/c2ccc(F)cc2)SC(=S)N1CCCC(=O)N1CCCCC1CCO (configuration not stated) 58.3%

inhibition, inactive:
COc1cc(/C=C/C2=CC(C)(C)NC(=S)N2)cc(OC)c1OC 4.8%
Cc1cccc(N2C(=O)SC(SC(=Nc3ccccc3)Nc3ccccc3)C2=O)c1 (configuration not stated) -30%
Cc1nc2ccccc2nc1CC(O)(c1ccccc1)c1ccccc1 -1.32%
CN(C)C(CNC(=O)c1ccc(OCc2cn3ccccc3n2)cc1)c1ccco1 (configuration not stated) -55.3%
Cc1c(NC(=O)CSc2cccc3cccnc23)c(=O)n(-c2ccccc2)n1C 23.3%
COc1ccc(C2=NN(C(=O)c3ccccc3C(=O)O)C(c3ccccc3O)C2)cc1 (configuration not stated) -268%
COC(=O)c1ccc2nc(C3CCCCC3)c(Cc3cccc(F)c3)n2c1 -20.6%
CCOc1ccc(C(CCc2ccccc2)NC(=O)c2ccc(OC)c(OC)c2)cc1OCC (configuration not stated) 11.6%
Cc1cc2nc(-c3ccc(Cl)cc3)c(Cc3cccc(F)c3)n2c(C)c1Br -7.74%
CCC(=O)N(Cc1ccccc1)c1ccccn1 13.9%
O=C(CN1CCCCCC1)NCCN1C(=O)S/C(=C\c2ccccc2Cl)C1=O 3.28%
OC[C@@H]1CN(Cc2ccc3c(c2)OCO3)C[C@H](n2cnc3c(NCc4ccco4)ncnc32)O1 -2.19%
COc1ccccc1NC(=O)CCC(=O)N1CC(C)Oc2ccc(C)cc21 (configuration not stated) 14.5%
CCCN(CCC)CCNC(=O)c1cc2c(C)nc3ccccc3c2o1 18.8%
O=C1N=C2SCCN2/C1=C\c1c(Cl)cccc1Cl 2.52%
COc1ccc(-c2nnc(SC(C)C(=O)NC3CC3)o2)cc1 (configuration not stated) -27.6%
CCCc1nc2c(c(=O)c3ccccc3n2C)c(=O)n1C1CCCCCC1 -44.1%
COc1cccc(-n2c(=S)[nH]c3c(oc4ccccc43)c2=O)c1 -22.9%
O=[N+]([O-])c1ccc(CN2CC(N3CCC(c4ccccc4)CC3)CS2(=O)=O)cc1 (configuration not stated) 10%
COCCCNC(=S)N(CCN(C)C)Cc1cc2cc3c(cc2[nH]c1=O)OCCO3 2.51%
CCCNC(=O)C1(C)CCN(C(=O)c2ccccc2OC(F)(F)F)C1 (configuration not stated) -13.6%
CC1CC(C)(C)n2c(O)c(N=NC(N)=S)c3cccc1c32 (configuration not stated) 29.2%
C=CC(=O)Nc1ccc(Nc2ccnc(Nc3ccc(N4CCN(C)CC4)cc3)n2)cc1 20.3%
O=C(CSc1ncnc2scc(-c3ccccc3)c12)NCc1ccc2c(c1)OCO2 26.7%
CCOC(=O)c1ccc(NC(=O)c2nc[nH]c2C(=O)NCc2ccccc2)cc1 32.4%
Cc1ccc(C)c(OCCC(=O)Nc2cccc(S(=O)(=O)N3CCCC3)c2)c1 21.3%
CC(C)C[C@H](CO)Nc1nc(N(C)c2cccc(Cl)c2)c2ncn(C(C)C)c2n1 12.4%
COc1ccc(CN2CCC(C)(Oc3cccc(F)c3)C2)c2ccccc12 (configuration not stated) -19.4%
Cc1nccn1-c1ccc(NC(=O)[C@H]2O[C@@H](n3cnc4c(N)ncnc43)[C@H](O)[C@@H]2O)cc1 7.92%
CN1C(=O)c2ccccc2C(C(=O)NCCCN2CCCC2)C1c1c[nH]c2ccccc12 (configuration not stated) -1.25%
COc1cc(CN2CCNC(=O)C2CC(=O)NCCc2ncccc2C)cc(OC)c1 (configuration not stated) -16.1%
COc1ccc(NC(=O)c2sc(N3CCOCC3)nc2-c2ccccc2)c(OC)c1 20.4%
CCC1(C)Cc2c(sc3nnn(CC(=O)Nc4ccc(Cl)cc4)c(=O)c23)CO1 (configuration not stated) 11.2%
NC(=O)c1ccc(NC(=O)COC(=O)C(Cc2ccccc2)NC(=O)c2ccccc2)cc1 (configuration not stated) -2.3%
Cc1cc(NC(=O)COC(=O)/C=C/c2ccc(C)o2)no1 6.71%
CC1(C)Cc2nc3sc4c(SCC(=O)NC(c5ccccc5)c5ccccc5)ncnc4c3cc2CO1 -23%
CC1(C(=O)NS(=O)(=O)c2ccccc2Cl)CCN1C(=O)c1cccc(F)c1 (configuration not stated) -6.7%
CCCC1=Nc2cc(C(=O)NCCN3CCCC3)ccc2Sc2ccccc21 16.7%
O=C(Nc1cccc(-c2cscn2)c1)C1CCN(Cc2ccsc2)CC1 5.06%
CC1(C(=O)NS(=O)(=O)c2cccc(OC(F)F)c2)CCN1C(=O)C1CC1 (configuration not stated) -2.21%
CCN(CC(=O)Nc1c(F)cccc1F)C(=O)c1ccc(S(=O)(=O)N2CCCCC2)cc1 3.57%
CC(=O)c1nn(-c2ccccc2)c(=Nc2ccccc2)cc1C 1.9%
CC(=O)Nc1cccc(Nc2ccc(C#N)cc2)c1 -24.3%
Cc1nc2c(-c3ccccc3)c(C)[nH]n2c(=O)c1Cl 13.1%
